The list is not random: actives were taken first. Their share in the collection is about 3.7%.
PI5P4Ka inh – blocks human PI5P4K alpha kinase activity | PI5P4Kalpha enzyme, ADP-Glo luminescence, 60 min; stronger effect = lower value | max response, % | 330,000 compounds, 1.2% hits; active = max response of -50% or lower; inconclusive = between -30% and -50%; inactive = -30% or higher; note: value at the top dose of about 77 µM
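Compounds were pin-transferred onto PI5P4Kalpha and substrate in HEPES pH 7.4 buffer with EGTA, CHAPS and 5% DMSO. ATP (5 microM final) started the reaction, which ran 60 minutes at room temperature before ADP-Glo detection.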
PLK1 PBD inh – PLK1 (human) polo-box domain binding inhibition; Potency, µM, most hits filed as inhibitors; AID 720504; Plk1 PBD binding of FITC phosphopeptide, fluorescence polarization; 360,000 compounds, 2.8% hits; note: series mostly up to about 57 µM; nearly all actives have a fitted effect of over 65% in size
FEN1 inh-1 – blocks human flap endonuclease 1 | P39748 | Recombinant FEN1 flap cleavage, fluorescence, 15 min | Potency, µM (top dose mostly 114 µM), usual class: inhibitors | 390,000 compounds, 0.35% hits; note: nearly all actives have a fitted effect of over 65% in size
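Read-out was taken twice, immediately and after 15 min, following addition of 50 nM substrate to 10 nM FEN1 that had sat with test compound for 15 min at room temperature. Curves came from a four-parameter Hill model.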
WRN helicase inh-1 – inhibitors of human WRN helicase; Q14191; Potency, µM (series often up to 114 µM), hits mostly inhibitors; WRN helicase unwinding, fluorescent forked duplex, kinetic; 360,000 compounds, 0.46% hits; note: nearly all actives have a fitted effect of over 55% in size
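Screening of the MLSMR collection measured strand separation of a quenched forked DNA duplex (100 nM) by 20 nM WRN with 2 mM ATP, all final. Compounds were preincubated with enzyme 15 min at room temperature.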
TCR act – T cell receptor activation; primary human leukocytes, anti-CD3, IL-2 HTRF, 48 h; Potency, µM (titrated, usually from 9.22 µM), most hits filed as activators; 330,000 tested, under 10 active; AID 504894
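Human primary leukocytes + a-CD3 beads + cpd, 48 hr; IL-2 in supernatant by HTRF (ex 320nm / em 665nm). No co-stimulatory signal supplied.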
VDR inhibitor – vitamin D3 receptor (human) inhibition; VDR-SRC2-3 peptide fluorescence polarization, 2 h; Potency, µM, usual class: inhibitors; 400,000 compounds, 0.93% hits; AID 504847
Target sequence (P11473 whole entry, looked up): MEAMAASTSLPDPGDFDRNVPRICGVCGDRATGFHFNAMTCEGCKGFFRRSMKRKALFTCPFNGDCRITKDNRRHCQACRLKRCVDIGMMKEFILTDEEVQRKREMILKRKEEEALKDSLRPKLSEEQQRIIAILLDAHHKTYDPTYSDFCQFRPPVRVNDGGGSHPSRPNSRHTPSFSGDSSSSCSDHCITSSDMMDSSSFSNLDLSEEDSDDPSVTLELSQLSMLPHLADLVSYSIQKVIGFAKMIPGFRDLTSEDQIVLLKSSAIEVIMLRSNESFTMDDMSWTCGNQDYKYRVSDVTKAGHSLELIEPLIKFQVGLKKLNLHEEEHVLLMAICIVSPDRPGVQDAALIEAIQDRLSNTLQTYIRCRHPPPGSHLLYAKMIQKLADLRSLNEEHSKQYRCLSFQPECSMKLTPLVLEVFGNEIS
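Reagent solutions, kept cold and dark, are dispensed first; compounds are then pinned in at 23 nl, plates briefly spun, and incubated 2 h at ambient temperature. Inhibition of VDR–SRC2-3 peptide binding is read by fluorescence polarization.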
FEN1 inh-2 – FEN1 inhibition, cherry-pick retest. Potency, µM, most hits filed as inhibitors. shares compounds with FEN1 inh-1. 880 compounds, 79% hits. FEN1 flap cleavage, TAMRA/BHQ2 fluorogenic DNA substrate. AID 720498; note: nearly all actives have a fitted effect of over 60% in size
WRN helicase inh-2 – WRN helicase inhibition, cherry-pick retest. shares compounds with WRN helicase inh-1. WRN helicase DNA unwinding, fluorescence kinetic. Potency, µM (top dose mostly 57.1 µM), actives largely listed as inhibitors. 610 compounds, 63% hits; note: nearly all actives have a fitted effect of over 65% in size
TO displacement – counter-screen for WRN helicase inhibitors: DNA binding; Potency, µM (titrated, usually from 57.1 µM), usual class: inhibitors; AID 720499; shares compounds with WRN helicase inh-1; thiazole orange DNA binding displacement, fluorescence; 610 compounds, 10% hits;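 note: drop in dye fluorescence marks compound binding to DNA; nearly all actives have a fitted effect of over 60% in size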
BLM helicase inh – blocks human BLM helicase in WRN counterscreen; shares compounds with WRN helicase inh-1; Recombinant BLM helicase DNA unwinding, red fluorescence; Potency, µM (highest dose often 57.1 µM), actives largely listed as inhibitors; 610 compounds, 60% hits; note: nearly all actives have a fitted effect of over 60% in size
Hits are given with their value; n = inactive; u = inconclusive; x = no result shown; [ ] = remark or other dose. Unless noted, calls come from the whole dose curve; as a rule, active = well fitted curve in the direction sought with a large enough effect; inconclusive = small, poorly fitted or top-dose-only effect, or another doubt; inactive = no such curve, though single readings can be large; an effect the other way counts as inactive or inconclusive.

SMILES	PI5P4Ka inh	PLK1 PBD inh	FEN1 inh-1	WRN helicase inh-1	TCR act	VDR inhibitor	FEN1 inh-2	WRN helicase inh-2	TO displacement	BLM helicase inh
Cc1cc(=O)oc2cc(Oc3ccc(C(N)=O)cc3[N+](=O)[O-])ccc12	n	n	n	u	n	n	x	u	n	n
CC1(C)OC(=O)C2(Cc3ccc(Cl)cc3N3CCCCC32)C(=O)O1 (stereo unspecified)	x	x	n	x	x	n	x	x	x	x
CC(C)c1ccc(N2C(=O)/C(=C/N(C)C)SC2=S)cc1	n	n	31.6µM	20µM	n	n	30.1	12.1µM	n	13.6µM
CC1=NN(c2cccc(C(=O)O)c2)C(=O)/C1=C\C=C\c1ccco1	-79.7	8.44µM	22.4µM	4.74µM	n	u	23.9	1.52µM	n	0.961µM
CCC(C(=O)Nc1nnc2n1CCS2)c1ccccc1 (stereo unspecified)	x	x	n	x	x	n	x	x	x	x
O=C1CC(c2ccc(O)c(O)c2)Oc2c1ccc(O)c2O (stereo unspecified)	-85.6	n	3.55µM	3.16µM	n	n	33.8	1.08µM	u	0.961µM
Cc1ccc(C(=O)N/C(=C/c2ccc(-c3ccc([N+](=O)[O-])cc3)o2)C(=O)NCCCN(C)C)cc1	n	n	u	n[11.6 µM]	n	n	43	x	x	x
CCOC(=O)C(Cc1ccccc1)NC(=O)CCc1c(C)nc2ncnn2c1C (stereo unspecified)	n	n	n	n	n	n	x	x	x	x
O=C(N/N=C/c1ccncc1)c1cccc(S(=O)(=O)Nc2ccc(Cl)cc2)c1	n	n	u	22.4µM	n	n	67.5	13.6µM	n	12.1µM
CSc1ccc(/C=N/Nc2cccc(C(=O)O)c2)cc1	-98.6	11.9µM	22.4µM	11.2µM	n	n	42.6	4.82µM	u	3.04µM
Cc1ccc(S(=O)(=O)N(C)C)cc1NC(=O)COC(=O)Cc1ccccc1F	n	n	n	n	n	n	x	x	x	x
COc1cc([N+](=O)[O-])cc(/C=C2/SC(=S)N(Cc3ccccc3)C2=O)c1O	-70.6	29.9µM	15.8µM	2.67µM	n	u	21.3	7.64µM	13.6µM	5.41µM
O=C(N/N=C/c1ccc(OC(=O)c2ccccc2Cl)cc1)c1cc(O)cc(O)c1	-66.4	u	56.2µM	12.6µM	n	n	75.7	12.1µM	24.1µM	4.82µM
COc1ccc(CCNC(=O)COC(=O)c2ccc([N+](=O)[O-])o2)cc1	n	n	u	n	n	n	17	x	x	x
NC(=O)c1ccc2c(=O)c(O)c(-c3cc(Cl)c(N)c(Cl)c3)[nH]c2c1	n	n	56µM	u	n	n	38	x	x	x
COC(=O)c1c(NC(=O)CCC(=O)O)sc2c1CCCCC2	n	u	n	n	n	n	x	x	x	x
CCCCCCCCCCCCCCCC[n+]1ccc(/C=C/c2c(C)[nH]c3ccccc23)cc1	x	x	n	x	x	x	x	x	x	x
COc1ccc(N(C(=O)c2ccc(C)cc2)S(=O)(=O)c2ccc(Cl)cc2)cc1	x	x	n	x	x	u	x	x	x	x
COc1cc(NS(=O)(=O)c2ccc(NC(=S)NC(=O)c3sc4cc(F)ccc4c3Cl)cc2)nc(OC)n1	u	26.7µM	u	u	n	u	u	21.5µM	n	24.1µM
CCOC(=O)c1ccc(COC(=O)c2ccc3c(c2)-c2ccccc2C3=O)cc1	n	n	n	n	n	u	x	x	x	x
CCOC(=O)C1C(=O)N(C(=O)c2ccc(OC)cc2)CC1c1ccccc1 (stereo unspecified)	x	n	n	n	n	n	x	x	x	x

Compound activity from PubChem BioAssay.
